Data reported in PubChem BioAssay AID1851 (National Center for Advancing Translational Sciences (NCATS), 2009).
Among all 16,000 compounds or so, about 2,600 (16%) were called active. Roughly 20% stayed inconclusive and do not appear here. Calls come from the whole dose curve; as a rule, active = well fitted curve in the direction sought with a large enough effect; inconclusive = small, poorly fitted or top-dose-only effect, or effect the other way; inactive = no such curve, though single readings can be large or run the other way. A selection follows.

Biological target: Cytochrome P450 2D6 (Homo sapiens) (UniProt P10635)
Assay: Cytochrome panel assay with activity outcomes
Details: recombinant CYP, pro-luciferin dealkylation, luminescence, p450-cyp2d6; series mostly up to 57.1 µM
% is set by controls: 0 for no effect and ±100 for the full control effect.

Cytochrome P450 2D6 (Homo sapiens), sequence (P10635 whole entry, looked up): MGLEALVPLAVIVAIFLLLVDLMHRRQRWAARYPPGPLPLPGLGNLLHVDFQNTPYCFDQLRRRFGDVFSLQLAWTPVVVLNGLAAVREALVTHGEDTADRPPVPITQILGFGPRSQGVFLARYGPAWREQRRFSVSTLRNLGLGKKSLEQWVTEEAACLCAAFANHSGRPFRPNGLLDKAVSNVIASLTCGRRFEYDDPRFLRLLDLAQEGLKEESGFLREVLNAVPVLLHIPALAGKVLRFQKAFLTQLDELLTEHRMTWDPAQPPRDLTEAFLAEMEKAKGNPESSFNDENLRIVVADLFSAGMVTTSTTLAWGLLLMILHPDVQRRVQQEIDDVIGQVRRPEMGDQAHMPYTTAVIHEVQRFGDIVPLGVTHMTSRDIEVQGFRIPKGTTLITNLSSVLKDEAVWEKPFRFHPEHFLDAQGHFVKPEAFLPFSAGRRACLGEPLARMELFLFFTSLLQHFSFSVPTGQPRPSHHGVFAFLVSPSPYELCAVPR

AC50, active:
COc1ccc(OC)c(C(=O)CSc2nnc(Cc3cccs3)n2CCc2ccccc2)c1 5.62 µM
O=C(NCCCN1CCCCCC1)[C@@H](c1ccccc1)C1CCCCC1 0.631 µM
COc1cccc2[nH]c3c(N4CC(C)CC(C)C4)ncnc3c12 (stereo unspecified) 2 µM
CCOC(=O)C1CCCN(C/C=C/c2ccccc2[N+](=O)[O-])C1 (stereo unspecified) 0.0708 µM
CCC1Oc2ccccc2N(CC(=O)NCCCN2CCCCC2C)C1=O (stereo unspecified) 3.16 µM
O=C(O)C=Cc1ccc(Cn2ccnc2)cc1 0.0794 µM
O=S(=O)(N/N=C\c1ccc2c(c1)OCO2)c1ccc(Cl)cc1 7.94 µM
CCOc1ccccc1Oc1coc2cc(OC)ccc2c1=O 0.501 µM
COc1ccc(C2C3=C(CC(C)(C)CC3=O)Oc3ncn(CC(C)C)c(=N)c32)cc1 (stereo unspecified) 1 µM
COc1ccc(-c2nnc(SCc3cccc(C)c3)n2N)cc1 14.1 µM

AC50, inactive:
O=C(O)C1C2C=CC3(CN(Cc4ccccn4)C(=O)C13)O2 (stereo unspecified)
COCCNc1cc(-c2c(C)noc2C)ncn1
CCOC(=O)c1ccc(NC(=O)COc2ccccc2OC)cc1
CCOC(=O)Nc1ccc(C(=O)NCC2CCCO2)cc1 (stereo unspecified)
Cc1ccccc1C(C(=O)NC1CCCC1)N(C(=O)Cc1cccs1)c1ccc2c(c1)OCCO2 (stereo unspecified)
CNc1ccnc(-c2c(C)noc2C)n1
CC12CCC(C(=O)O)(C/C1=N\O)C2(C)C (stereo unspecified)
Cc1ccn2c(NC(=O)c3ccccc3)c(-c3cccs3)nc2c1
O=C(O)/C=C/C(=O)Nc1ccccc1-c1ccccc1
Cc1cccc(C(=O)NC2CCN(C(=O)N3CCOCC3)CC2)c1
CCn1nnnc1SCC(=O)NC1CCCC1
CCOC(=O)c1c(NC(=O)CCCN2CCOCC2)sc2c1CC(C)(C)OC2
NC(=O)CN1CCOCCOCCOCCOCCOCC1
Nc1nnnn1/N=C\c1ccc(Cl)c([N+](=O)[O-])c1
COc1cccc(N=c2oc3c(C)ncc(CO)c3cc2C(N)=O)c1
COc1ccccc1C(OC(=O)c1cccs1)C(=O)NCC1CCCO1 (stereo unspecified)
Cc1ccc(C(=O)N2CCN(c3cc(=O)[nH]nc3-c3ccccc3)CC2)cc1
COc1cc2cc3c4cc(OC)c(OC)cc4cc[n+]3c(C)c2cc1OC
CCOC(=O)c1c(-c2ccc(OC)cc2)csc1NC(=O)CCN1C(=O)c2ccccc2C1=O
CCCCN(C(=S)Nc1ccccc1)C1CCS(=O)(=O)C1 (stereo unspecified)
CC(C)CCn1c(Oc2ccccc2Cl)nc2c1c(=O)n(C)c(=O)n2C
CCC(=O)Nc1c2c(nc3c1CCC3)CCCC2
CCS(=O)(=O)c1ccc2c(c1)N(S(C)(=O)=O)CC(C(=O)NCCOC)O2 (stereo unspecified)
Cc1c(-c2ccc(F)cc2)nc(N)c(C#N)c1-c1cccs1
CCOC(=O)Cn1nc(C)n(-c2ccc(C)cc2)c1=O
NC(=O)CN1CCN(c2nc(-c3ccc(F)cc3)cs2)CC1
C[C@@](N)(Cc1ccc(O)cc1)C(=O)O
Fc1ccc2nc3[nH]c4ccccc4c3nc2c1
COc1ccccc1N1CCN(C[C@@H]2CN3C(=O)N(C)c4ccccc4C3=N2)CC1
Cc1ccc(C)c(S(=O)(=O)NC(CC(C)C)C(=O)O)c1 (stereo unspecified)
COc1ccc(-c2nc3c([nH]2)c(=O)n(C)c(=O)n3C)c(OC)c1
CCN(CC)S(=O)(=O)c1cccc(C(=O)N[C@H](C(=O)OCC(=O)NC(=O)NC)C(C)C)c1
O=C(/C=C/c1ccc(Cl)cc1)NCCSc1ccccc1
CCN(CC)S(=O)(=O)c1cccc2c(N(C)C)cccc12
C[C@@H]1C(=O)N(C)C(=O)c2nc[nH]c21

activity, negative = inhibition, inactive:
CCCC[C@@H]1CN2[C@H](c3ccc(Br)cc3)[C@@H](C)CC[C@H]2C(=O)O1 -5.55% [at 11.4 µM]
CN(C)CCOC(=O)c1ccc(N)cc1 11.9% [at 11.4 µM]
O=C(O)c1[nH]c2c([N+](=O)[O-])cc([N+](=O)[O-])cc2c1C(=O)O 11.1% [at 11.4 µM]
CC(=O)Oc1ccccc1C(=O)Oc1ccccc1C(=O)O 1.36% [at 25.6 µM]
Cc1[nH]c2ccccc2c1-c1cc(-c2cc(-c3c(C)[nH]c4ccccc34)on2)no1 5.28% [at 11.4 µM]
CCN(CC)CCN1C(=O)c2cccc3cc(N)cc(c23)C1=O -3.81% [at 11.4 µM]
